This note sets out measurements from PubChem BioAssay (NCATS).

Inconclusive results are not listed. Values without a mark were called inactive. Calls of active or inactive are those of the source. Calls come from the whole dose curve; as a rule, active = well fitted inhibition curve with a large enough effect; inconclusive = small, poorly fitted or top-dose-only effect; inactive = flat fitted curve, though single readings scatter.
% is set by controls: 0 for no effect and ±100 for the full control effect; potency is the fitted concentration of half-maximal effect.

In the assay the test system is KB-3-1. Kind of assay: Cytotoxic Profiling of Annotated Libraries Using Quantitative High-Throughput Screening (AID 1296008). Note: nearly all actives have a fitted effect of over 60% in size. The following applies: Five cell lines viability, CellTiter-Glo ATP luminescence, 48-72 h; max response: active compounds read low. The method, boiled down: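 Cytotoxicity was measured as CellTiter-Glo ATP luminescence, read after 10 min at room temperature. Compound treatment of the cells lasted 48 or 72 hr at 37 degrees Celsius in a qHTS format.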
In the case of `NS(=O)(=O)c1ccc(N2N=C(c3ccccc3)CC2c2ccccc2)cc1` (centres undefined), the max response is -12.2%. As to `Cc1nc(N2CCN(C(=O)c3ccco3)CC2)c2c3c(sc2n1)CCCC3`, the max response was -12.8%. The same measure, in the same setting: in the case of `CCC(C)c1ccc(NC(=O)Cn2cnc3c2c(=O)n(C)c(=O)n3C)cc1` (centres undefined) it was -2.48%. On to `Cn1ncnc1[C@@H]1c2n[nH]c(=O)c3cc(F)cc(c23)N[C@H]1c1ccc(F)cc1`, for which the compound was called inactive. As for `COC(=O)CC[C@@H](C)C1CCC2C3CCC4C[C@H](OC(C)=O)CCC4(C)C3C[C@H](O)C21C` (some centres undefined), the max response is 9.49%. Still for that read-out and setting: in the case of `O=C(c1ccc(F)cc1)N1CCCC(c2nc(-c3ccc(F)cc3)no2)C1` (centres undefined) it was -21.6%. Consider `Cc1cn2c(n1)Cc1ccc(Cl)cc1C(c1ccc(N)cc1)=N2`, for which the max response was 1.16%. For `C[C@@H]1O[C@@H](O[C@H]2[C@H](OC(=O)[C@]34CCC(C)(C)C[C@H]3C3=CCC5[C@@]6(C)C[C@H](O)[C@H](O[C@@H]7O[C@H](C(=O)O)[C@@H](O)[C@H](O)[C@H]7O)[C@@](C)(CO)C6[C@H](O)C[C@@]5(C)[C@]3(C)C[C@H]4O)O[C@@H](CO)[C@@H]2O)[C@H](O)[C@H](O)[C@H]1O[C@@H]1OC[C@@H](O)[C@H](O[C@H]2OC[C@](O)(CO)[C@H]2O)[C@H]1O` (some centres undefined), the max response was -0.0365%.

In the case of `CCc1c(Cl)c(O)c(Cl)c(O)c1C(=O)O[C@H]1[C@H](O)[C@H](OC)[C@H](OC/C2=C\C=C\C[C@H](O)/C(C)=C\[C@H](CC)[C@@H](O[C@@H]3OC(C)(C)[C@@H](OC(=O)C(C)C)[C@H](O)[C@@H]3O)/C(C)=C/C(C)=C/C[C@@H]([C@@H](C)O)OC2=O)O[C@@H]1C`, the max response is -8.77%. On the same count and under the same terms, in the case of `C/C=C/C=C/C=C/C(=O)O[C@@H]1C=C(CO)C(O)(C(=O)OC)[C@@]2(C)CCCC(C)(C)C12` (some centres undefined) it was -3.74%. Turning to `COCCCNC(=O)c1ccc(Cn2c(=O)c3ccccc3n(Cc3ccc(C(C)C)cc3)c2=O)cc1`, the call was inactive. With `C=CC(C)(O)CC/C=C(\C)C(=O)OC1C(O)C(CO)OC(OC(=O)C23CCC(C)(C)CC2C2=CCC4C5(C)CCC(OC6OC(COC7OCC(OC(C)=O)C(O)C7OC7OC(COC(C)=O)C(O)C(O)C7OC(C)=O)C(O)C(O)C6OC6OCC(O)C(O)C6O)C(C)(C)C5CCC4(C)C2(C)C(O)C3O)C1OC1OCC(OC2OCC(O)C(OC3OCC(O)C(O)C3O)C2O)C(O)C1O` (centres undefined), the max response was -19.5%. Still for that read-out and setting: in the case of `C[C@@H]1O[C@@H](O[C@H]2[C@H](O[C@H]3CC[C@@]4(C)C(CC[C@]5(C)C4C=C[C@]46OC[C@@]7(CCC(C)(C)C[C@H]74)[C@@H](O[C@@H]4O[C@@H](C)[C@H](O)[C@@H](O)[C@H]4O)C[C@]65C)[C@]3(C)CO)O[C@H](CO)[C@@H](O)[C@@H]2O[C@@H]2O[C@H](CO)[C@@H](O)[C@H](O)[C@H]2O)[C@H](O)[C@H](O)[C@H]1O` (some centres undefined) it was -1.23%; in that of `O=C(Nc1ccc(N2C(=O)[C@@H]3[C@H](C2=O)[C@@H]2C=C[C@H]3C2)c(Cl)c1)c1ccccn1`, -24.5%; in that of `Cc1c(C2=CCN(C(=O)N(C)C(C)C)CC2)nnn1-c1cccnc1F`, 7.23%. On the same count and under the same terms, in the case of `CNC(=O)c1ccc2c(c1)CCO[C@H]2CCN1CCN(c2ccc(OC)cc2)CC1` it was -8.62%; in that of `CCCc1cc(C)n(C)c(=O)c1CN(C)C(=O)c1cc(-c2ccc(N3CCN(C(C)C)CC3)nc2)cc2c1cnn2C(C)C`, 4.77%. Same read-out and setting: in the case of `Cn1c(SCC(=O)N2CCC[C@H]2C(=O)Nc2ccccc2-c2ccccc2)nc2ccccc21` it was 7.08%; in that of `COc1cc(/C=N\NC(=O)c2ccc3c(c2)OCO3)ccc1OCc1ccccc1`, -9.36%; in that of `CC(=O)OC1C(OC(=O)c2ccccc2)C2C(C)(C)CCC(OC(C)=O)C2(C)C23CCC(C)(C2)C(=O)CC13` (centres undefined), 6.15%.

In the case of `CC1(CO)CC(O)[C@]2(C(=O)O)CCC34CC3(C=CC3[C@]5(C)C(CC[C@]34C)C(C)(CO)[C@@H](O)[C@H](O)[C@@H]5O)C2C1` (some centres undefined), the outcome was inactive.

As for `Cc1ccc(S(=O)(=O)NCc2ccc(C(=O)NCCN(Cc3ccccc3)C(C)C)cc2)cc1`, the max response is -24.2%. The same measure, in the same setting: in the case of `CC(=O)O[C@H]1C[C@@](O)(C(C)C)[C@@H]2[C@@H](OC(=O)c3ccc(O)cc3)CC(C)=CC[C@@]12C` it was 6.43%. As for `C=CCCN1CCC2(CC1)CN(C(=O)c1c(F)cccc1F)c1ccc(Cl)cc12`, the outcome was inactive. As for `C[C@@H]1CC[C@]2(C(=O)O)CC[C@]3(C)C(=CCC4[C@@]5(C)CC[C@H](O)[C@](C)(C(=O)O)C5CC[C@]43C)C2[C@]1(C)O` (some centres undefined), the max response was 0.684%. Still for that read-out and setting: in the case of `O=C(c1ccccn1)N(Cc1cccs1)C1(C(=O)NC2CCCCC2)CCCCC1` it was 7.82%; in that of `NS(=O)(=O)c1ccc(N2CCN(CC[C@@H]3OCCc4ccccc43)CC2)cc1`, -10.3%.

As for `C=CC(C)(O)CC[C@@H]1[C@@]2(C)CCCC(C)(C)C2CC[C@@]1(C)O` (some centres undefined), the max response was -9.76%. Take `C[C@@H]1O[C@@H](O[C@H]2CC[C@@]3(C)C(CC[C@]4(C)C3CC=C3[C@@H]5CC(C)(C)CC[C@]5(C(=O)O[C@@H]5O[C@H](CO)[C@@H](O)[C@H](O)[C@H]5O)CC[C@]34C)[C@]2(C)CO)[C@H](O)[C@H](O[C@@H]2O[C@H](CO)[C@@H](O)[C@H](O)[C@H]2O)[C@H]1O` (some centres undefined): the compound was called inactive.

`CC(C)=CCCC1(C)C2CCC1(C)C(O)C2` (centres undefined): the max response was -23.6%. For the compound `COCC(c1ccc(C(F)(F)F)cc1)N1CCN(C2(C)CCN(C(=O)c3c(C)ncnc3C)CC2)CC1C` (centres undefined), the max response is 8.07%. On the same count and under the same terms, in the case of `C=C[C@H](/C=C\c1ccc(O)cc1)c1ccc(O)cc1` it was -11.7%; in that of `CCOc1ccc(-n2c([C@@H](C)N(Cc3cccnc3)C(=O)Cc3ccc(OC(F)(F)F)cc3)nc3ncccc3c2=O)cc1`, 4.98%. For the compound `CC(O)(C(=O)C1CC1(CO)COC1OC(CO)C(O)C(O)C1O)C1C(O)CC2C3CC=C4CC(O)CC(O)C4(C)C3C(O)CC21C` (centres undefined), the Potency is 769 nM (active). As for `C=CC(C)(O)CC/C=C(/C)COC(=O)C(C)C1CCC(C)(C=C)O1` (centres undefined), the max response is 8.61%. Same read-out and setting: in the case of `COc1cc(NC(=O)c2cc(C3CC3)on2)c(OC)cc1Cl` it was 7.13%. As for `CC(=O)O[C@@H]1CC2C(/C=C(\C)C(=O)[C@@]3(O)C[C@@H](C)[C@H](OC(=O)c4ccccc4)C3/C=C/1C)C2(C)C` (some centres undefined), the call was inactive. On to `CCC/C=C\C=C/CCc1cc(O)c([C@@H]2O[C@H](CO)[C@@H](O)[C@H](O)[C@H]2O)c(O)c1C(=O)OC`, for which the max response was -7.75%. Same read-out and setting: in the case of `Nc1nc2c(s1)CCN(Cc1ccc(Cl)cc1)CC2` it was 6.96%.
